Records with an inconclusive call do not appear. Calls of active or inactive are those of the source. Calls follow the shape of the dose curve; as a rule, active = well fitted curve in the direction sought with a large enough effect; inconclusive = small, poorly fitted or top-dose-only effect, or another doubt; inactive = no such curve, though single readings can be large; an effect the other way counts as inactive or inconclusive.

Test [1] is described as follows: qHTS of pediatric cancer cell lines to identify multiple opportunities for drug repurposing: Confirmatory screen for RD cells (AID 1347124).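 Also: cells exposed to compound for 48 h before viability readout; nearly all actives have a fitted effect of over 65% in size.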 Also: potency is read from the fitted curve at half-maximal effect. In outline: (§1)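 Cells (500-1,000/well) in growth media were settled 5 h at 37 degrees C, then given compounds for 48 h. Viability was read as CellTiter-Glo luminescence. Primary runs used MIPE at 11 points (0.78 nM-46 µM) and NPC at 8 points (0.59 nM-46 µM); follow-ups used 11 points.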

The nature of test [2]: qHTS of pediatric cancer cell lines to identify multiple opportunities for drug repurposing: Confirmatory screen for Rh30 cells (AID 1347126). Also: nearly all actives have a fitted effect of over 55% in size. In outline:
as §1
Background: Quantitative high-throughput screening tests each substance at several concentrations.

Test [3] in a line: qHTS of pediatric cancer cell lines to identify multiple opportunities for drug repurposing: Confirmatory screen for Saos-2 cells (AID 1347127). Also: potency is read from the fitted curve at half-maximal effect; nearly all actives have a fitted effect of over 60% in size. In outline:
as §1

Test [4] in a line: qHTS of pediatric cancer cell lines to identify multiple opportunities for drug repurposing: Confirmatory screen for SK-N-SH cells (AID 1347129).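 Also: cells exposed to compound for 48 h before viability read; nearly all actives have a fitted effect of over 60% in size.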 Put shortly: as §1
Test [5] deals with Zika virus NS2B-NS3 protease. Put plainly: Primary screen GU AMC qHTS for Zika virus inhibitors (AID 1347154). Also: nearly all actives have a fitted effect of over 70% in size. Also: potency is read from the fitted curve at half-maximal effect. Put shortly: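 Unlinked Zika NS2B hydrophilic domain/NS3 protease domain noncovalent complex (25 nM final) in 10 mM Tris-HCl pH 8.0, 0.01% Tween 20, with AMC peptide substrate. Fluorescence (ex 340, em 450 nm) change over 15 min, room temperature; percent inhibition fitted to 4-parameter Hill equation.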

Test [6] can be described thus: qHTS of pediatric cancer cell lines to identify multiple opportunities for drug repurposing: Confirmatory screen for OHS-50 cells (AID 1347128).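 Also: compound exposure lasted 48 h at 37 degrees C; nearly all actives have a fitted effect of over 55% in size.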 In outline:
as §1

The target of the next test is Furin (Homo sapiens) (UniProt P09958). Put plainly: Furin counterscreen qHTS for Zika virus inhibitors (AID 1347149). Also: potency is read from the fitted curve at half-maximal effect; nearly all actives have a fitted effect of over 70% in size. Put shortly:
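Fluorogenic cleavage of BOC-RVRR-AMC (2 microM final, Km ~15 µM) was monitored (ex 340, em 450 nm) at 37C after 15 min RT preincubation of 5 nM furin with compounds in HEPES pH 7.0 buffer with CaCl2 and Triton X-100. Percent inhibition was fitted to a 4-parameter Hill curve.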

The test system of test [7] is Zika virus NS2B-NS3 protease (linked construct). Nature of the test: Confirmatory screen NINDS AMC qHTS for Zika virus inhibitors (AID 1347152). Also: potency is read from the fitted curve at half-maximal effect; nearly all actives have a fitted effect of over 70% in size. Put shortly:
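Linked NS2B-NS3 protease, 1 nM, in 10 mM Tris-HCl pH 8.0, 0.01% Tween 20; compounds preincubated 15 min at room temperature. Nle-KRR-AMC 10 microM (Km 18.3 µM); 15-min fluorescence change (340/450 nm) fitted to 4-parameter Hill.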

Test [8] has as its system Zika virus NS2B-NS3 protease (unlinked complex). Put plainly: Confirmatory screen GU AMC qHTS for Zika virus inhibitors (AID 1347153). Also: potency is read from the fitted curve at half-maximal effect; nearly all actives have a fitted effect of over 70% in size. In outline: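 Unlinked enzyme 25 nM, Tris pH 8.0/0.01% Tween 20; cpd 15 min RT, dark; + AMC substrate 10 µM (Km 18.3 µM); 340/450 nm read at t0 and 15 min; % inhibition → 4-param fit.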
Test [9] in a line: Confirmatory screen NINDS Rhodamine qHTS for Zika virus inhibitors (AID 1347161). Also: nearly all actives have a fitted effect of over 60% in size. Also: potency is read from the fitted curve at half-maximal effect. In outline:
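qHTS dose-response: 25 nM linked protease, pH 8.0 Tris/Tween buffer, cpd titration, 15 min RT preinc, 1.5 microM Rhod110 peptide, 15 min reaction (~15% conversion), Ex480/Em540; 4-parameter Hill fit.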

The subject of test [10] is Zika virus NS2B-NS3 protease (linked). Nature of the test: 384 well plate NINDS AMC confirmatory qHTS for Zika virus inhibitors (AID 1347163). Also: nearly all actives have a fitted effect of over 50% in size. Also: potency is read from the fitted curve at half-maximal effect. Put shortly:
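Linked NS2B-NS3 protease (final 5 nM, 30 nM or 60 nM) was preincubated with compounds (final up to 1 mM) for ~15 minutes. Ac-VKTGKR-AMC substrate (final 30 microM) then reacted for 25 minutes at room temperature in the dark. Fluorescence (ex 355/em 460 nm) was normalized to no-enzyme and no-inhibitor controls.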

Test [11] is described as follows: Confirmatory screen GU Rhodamine qHTS for Zika virus inhibitors qHTS (AID 1347157). Put shortly: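 Unlinked NS2B/NS3, 25 nM; Rhod110 peptide, 1.5 microM; compounds, up to 114 microM. Reaction run 15 min at RT in 10 mM Tris-HCl pH 8.0, 0.01% Tween 20; kinetic fluorescence change fitted with a 4-parameter Hill model.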
In test [12] the test system is Zika virus NS2B-NS3 protease (unlinked complex). Put plainly: Primary screen GU Rhodamine qHTS for Zika virus inhibitors: Unlinked NS2B-NS3 protease assay (AID 1347159). Also: nearly all actives have a fitted effect of over 60% in size. Also: potency is read from the fitted curve at half-maximal effect. Put shortly:
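Compounds, tested up to 114 microM, were incubated for 15 minutes with 25 nM unlinked NS2B-NS3 protease at pH 8.0. Cleavage of 1.5 microM Rhodamine110 substrate was then followed by fluorescence for 15 minutes.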

In test [13] the test system is Zika virus NS2B-NS3 protease (linked construct). Nature of the test: Primary screen NINDS Rhodamine qHTS for Zika virus inhibitors (AID 1347160). Also: nearly all actives have a fitted effect of over 55% in size. In outline:
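Percent inhibition, normalized to uninhibited and enzyme-free controls, is fitted to a 4-parameter Hill equation. Fluorescence change comes from a 15-min cleavage of 1.5 microM bis-peptide Rhodamine110 substrate by 25 nM linked NS2B-NS3 at room temperature.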

Test [14] has as its system Zika virus NS2B-NS3 protease (unlinked). Nature of the test: Optimization of GU AMC qHTS for Zika virus inhibitors: Unlinked NS2B-NS3 protease assay (AID 1347151). Also: series mostly up to about 52 µM; nearly all actives have a fitted effect of over 80% in size. Put shortly:
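Noncovalent NS2B hydrophilic domain–NS3 protease complex (25 nM final) in 10 mM Tris-HCl pH 8.0, 0.01% Tween 20; AMC substrate, room temperature 15 min (~20% conversion); fluorescence change normalized, 4-parameter Hill fit.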

Sequence of Furin (Homo sapiens) (P09958 whole entry, looked up): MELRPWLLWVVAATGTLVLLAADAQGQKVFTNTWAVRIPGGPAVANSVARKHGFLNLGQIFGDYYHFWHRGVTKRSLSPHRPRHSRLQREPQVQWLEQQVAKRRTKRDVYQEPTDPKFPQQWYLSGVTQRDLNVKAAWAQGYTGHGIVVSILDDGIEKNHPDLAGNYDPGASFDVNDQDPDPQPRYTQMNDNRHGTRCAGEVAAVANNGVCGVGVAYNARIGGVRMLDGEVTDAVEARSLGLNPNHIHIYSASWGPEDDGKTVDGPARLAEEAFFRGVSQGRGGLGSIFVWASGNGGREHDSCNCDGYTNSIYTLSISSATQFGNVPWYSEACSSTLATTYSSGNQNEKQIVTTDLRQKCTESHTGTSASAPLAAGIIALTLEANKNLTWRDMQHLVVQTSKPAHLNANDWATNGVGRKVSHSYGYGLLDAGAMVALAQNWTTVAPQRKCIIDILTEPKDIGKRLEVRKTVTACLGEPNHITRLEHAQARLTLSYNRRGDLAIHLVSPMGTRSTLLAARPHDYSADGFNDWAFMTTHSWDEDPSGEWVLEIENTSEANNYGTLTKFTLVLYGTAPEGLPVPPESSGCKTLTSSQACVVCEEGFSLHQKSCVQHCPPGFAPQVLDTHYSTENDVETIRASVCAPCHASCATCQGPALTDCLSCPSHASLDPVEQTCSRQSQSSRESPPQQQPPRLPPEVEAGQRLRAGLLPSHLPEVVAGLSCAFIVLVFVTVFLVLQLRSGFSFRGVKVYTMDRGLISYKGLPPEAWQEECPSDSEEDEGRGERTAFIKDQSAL

In the case of `CC[C@H](NC(=O)[C@H](C)NC)C(=O)N1C[C@@H](O)C[C@H]1Cc1c(-c2[nH]c3cc(F)ccc3c2C[C@H]2C[C@H](O)CN2C(=O)[C@H](CC)NC(=O)[C@H](C)NC)[nH]c2cc(F)ccc12`, the Potency result in test [1], in test [2] and in test [4] was “inactive” in each case. Further, the Potency in test [3] was 5.22 µM (active); in test [5], 17.1 µM (active).

Regarding `OCCn1cc(-c2ccc3c(c2)CCC3=NO)c(-c2ccncc2)n1`, the Potency in [1] was 8.51 µM (active). The Potency result in test [6], in [4] and in test [5] was “inactive” throughout.

In the case of `CCCC1OC2C[C@@H]3[C@H]4CCC5=CC(=O)C=C[C@]5(C)[C@H]4C(O)C[C@]3(C)[C@]2(C(=O)CO)O1` (some centres undefined), the Potency result in test [6], in [4] and in [5] was “inactive” throughout.

For the compound `O=C(Nc1cccc2c(=O)cc(-c3nn[nH]n3)oc12)c1ccc(OCCCCc2ccccc2)cc1`, the Potency was 30.4 µM (active) with Furin (Homo sapiens); 5.41 µM (active) in test [7]; 6.81 µM (active) in [8]; 8.91 µM (active) in test [5]; 1.75 µM (active) in [9]; 28.2 µM (active) in test [10].

For the compound `Cc1nc(C(=O)NCC(=O)O)c(O)c2ccc(Oc3ccccc3)cc12`, the Potency is 21.5 µM (active) in test [7]; 21.5 µM (active) in test [5]; 44.1 µM (active) in test [11]; 22.4 µM (active) in test [12]; 34.9 µM (active) in test [9].

In the case of `O=C(O)Cc1cccc(OCCCN(Cc2cccc(C(F)(F)F)c2Cl)CC(c2ccccc2)c2ccccc2)c1`, the Potency with Furin (Homo sapiens) was 7.62 µM (active); in test [7], 19.2 µM (active); in test [8], 17.1 µM (active); in test [9] it was 1.56 µM (active).

Turning to `CCC=CC[C@H]1C(=O)CC[C@@H]1CC(=O)OC`, the Potency result in test [5] is “inactive”.

Regarding `O=C(Nc1ccccc1)Nc1ccc(-c2ccc(C(=O)[C@H]3CCC[C@H]3C(=O)O)cc2)cc1`, the Potency with Furin (Homo sapiens) is 34 µM (active); in [7], 24.1 µM (active); in [8] it was 24.1 µM (active); in [9], 3.92 µM (active). Also, the Potency result in test [10] was “inactive”.

For the compound `CCCCOCCOc1nc(-c2ccc(C(=O)O)c(F)c2)sc1C`, the Potency was 12.1 µM (active) in the test with Furin (Homo sapiens), 19.2 µM (active) in [7], 12.1 µM (active) in test [8] and 49.3 µM (active) in [9].

For the compound `C[C@]12CCC3=C4CCC(=O)C=C4CC[C@@H]3[C@H]1CC[C@@]2(O)CC#N`, the Potency entry in test [5] is “inactive”.

Consider `CCOC(=O)[C@H]1O[C@H]1C(=O)N[C@@H](CC(C)C)C(=O)NCCC(C)C`, for which, in test [5], the Potency entry was “inactive”.

Take `N#CC(c1ccc(Cl)cc1)c1c(Cl)cc(-n2ncc(=O)[nH]c2=O)cc1Cl` (centres undefined): the Potency is 21.5 µM (active) in test [7], 21.5 µM (active) in [8] and 4.4 µM (active) in test [9].

As to `c1cc(OCCN2CCCCC2)cc(-c2n[nH]c3ccc(-c4ncn[nH]4)cc23)c1`, the Potency was 21.5 µM (active) with Furin (Homo sapiens), 24.1 µM (active) in [7] and 24.1 µM (active) in test [5]. Besides, the Potency result in test [12], in test [13] and in test [9] was “inactive” in each case.

`CN1CCN2c3ncccc3Cc3ccccc3C2C1` (centres undefined): the Potency result in test [5] was “inactive”.

As for `OC(c1cc(C(F)(F)F)nc2c(C(F)(F)F)cccc12)C1CCCCN1` (centres undefined), the Potency with Furin (Homo sapiens) is 0.961 µM (active). Also, in [14], the result was inactive. Further, the Potency result in test [5] is “inactive”.

Take `CN1CC(=O)N2C(Cc3c([nH]c4ccccc34)[C@H]2c2ccc3c(c2)OCO3)C1=O` (some centres undefined): in test [5], the Potency result is “inactive”.

`O=c1[nH]c(=O)n([C@H]2C[C@@H](O)[C@@H](CO)O2)cc1C(F)(F)F`: the Potency entry in [5] is “inactive”.

For the compound `CC[C@H](C)n1cc(C)c2c(C(=O)NCc3c(C)cc(C)[nH]c3=O)cc(-c3ccc(N4CCNCC4)nc3)cc21`, the Potency with Furin (Homo sapiens) is 27 µM (active); in test [7], 27.1 µM (active); in test [8] it was 27.1 µM (active); in [5], 21.5 µM (active). Further, in test [9], the Potency result was “inactive”.

Regarding `CC(C)c1onc(-c2c(Cl)cccc2Cl)c1COc1ccc(C=Cc2cccc(C(=O)O)c2)c(Cl)c1`, the Potency is 30.4 µM (active) in the test with Furin (Homo sapiens); 24.1 µM (active) in test [7]; 24.1 µM (active) in test [8]; 13.6 µM (active) in test [5]; 1.56 µM (active) in test [9].

The record behind these values is PubChem BioAssay (NCATS).
